The source of these data is PubChem BioAssay (NCATS).

The structures appear in SMILES notation. Values joined by “and” are separate entries in the source; they are usually repeats but may differ in a detail not shown here. Identical values can stand only once. A number with no mark means an inactive call. Results filed as inconclusive are left out. Active and inactive are the calls of the source. Unless noted, the call rests on the fitted dose curve; in most records, active means well fitted curve in the direction sought with a large enough effect; inconclusive means small, poorly fitted or top-dose-only effect, or another doubt; inactive means no such curve, though single readings can be large; an effect the other way counts as inactive or inconclusive.

The nature of test [1]: Cellular Toxicity (caspase-3) SHSY5Y (AID 657). In short, it runs like this: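 Cells plated and incubated 5 h at 37 °C, dosed over a concentration range, incubated 16 h, then given Caspase-Glo 3/7 reagent for 1 h at room temperature before luminescence reading. Staurosporine (10 uM) defined full stimulation.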
A short description of test [2]: Cellular Toxicity (caspase-3) BJ (AID 658).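 Further: 0% = DMSO basal and 100% = 10 µM staurosporine.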 In short, it runs like this: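 Luminescent aminoluciferin-substrate cleavage reports caspase 3/7 activity in normal human BJ fibroblasts after 16 hr compound exposure at 37 °C. Normalized to DMSO (basal) and 10 uM staurosporine (100%); AC50 from Hill fit of concentration-response.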
Test [3] can be described thus: Cellular Toxicity (caspase-3) N2a (AID 665).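 Further: compound exposure lasted 16 h at 37 °C before readout.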 In short, it runs like this: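 Mouse N2a neuroblastoma cells (1500/well) were treated with compounds for 16 h at 37 °C, then caspase-3/7 activity was read by Caspase-Glo luminescence after 1 h at room temperature. Data were normalized to DMSO and 10 uM staurosporine; AC50 from Hill fits.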
Test [4] in a line: Cellular Toxicity (caspase-3) Renal Proximal Tubule (AID 667).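 Further: cells exposed to compound for 16 hours at 37 °C before detection; 0% = DMSO basal and 100% = 10 µM staurosporine.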 In short, it runs like this: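 In qHTS format, rat primary proximal tubule cells seeded at 1000 per well are exposed to compounds for 16 hours at 37 °C. An increase in Caspase-Glo 3/7 luminescence indicates caspase activation.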
A short description of test [5]: MultiTox-Fluor Cytotoxicity Assay - LYMP1-001 - Dead Cells (AID 946). A digest of the protocol:
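Cytotoxicity as increased dead-cell protease fluorescence (bis-AAF-R110, 485/520 nm), read 60 min after MultiTox-Fluor reagent. Human lymphoblastoid line exposed 16 h; Hill-fitted AC50, with DMSO as 0% and 15 uM tetraoctylammonium bromide as 100%.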

Test [6] is described as follows: Cell Viability - LYMP1-002 - Assay at 16 hr (AID 948).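 Further: 0% = DMSO alone and full effect = 92 µM tetraoctylammonium bromide.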 In short, it runs like this: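 Acute cytotoxicity is scored as a concentration-dependent fall in intracellular ATP in a human lymphoblastoid line (LYMP1-002) after 16 hr compound exposure at 37 C, measured by luciferase luminescence.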
The nature of test [7]: MultiTox-Fluor Cytotoxicity Assay - LYMP1-003 - Dead Cells (AID 961). Further: nearly all actives have a fitted effect of over 70% in size. A digest of the protocol:
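Dead-cell protease release, detected as bis-AAF-R110 fluorescence at 485/520 nm, was measured in LYMP1-003 cells after 16 h compound treatment at 37 C. AC50 values came from Hill-modeled qHTS curves normalized to DMSO (0%) and 15 uM tetraoctylammonium bromide (100%).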

A short description of test [8]: Cell Viability - LYMP1-003 - Assay at 24 hr (AID 963).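 Further: plate controls were DMSO only for no effect and tetraoctylammonium bromide positive control for full effect.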 In short, it runs like this: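 Human lymphoblastoid LYMP1-003 cells (2500/well) were rested 5 hr at 37 C, then exposed to compounds in complete medium for 24 hr at 37 C. Cellular ATP was quantified by CellTiter-Glo luminescence, and AC50 values came from Hill fits of concentration-response data.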
Test [9] in a line: Cell Viability - LYMP2-003 (AID 965).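 Further: cells exposed to compounds for 24 h before reading; 0% = DMSO only and full effect = 92 µM tetraoctylammonium bromide; nearly all actives have a fitted effect of over 50% in size.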 In short, it runs like this: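 Acute cytotoxicity is scored as a concentration-dependent drop in intracellular ATP, measured by luciferase luminescence in human lymphoblastoid cells treated for 24 hours at 37 C. AC50 values derive from Hill-equation modelling.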
Test [10] can be described thus: Cell Viability - LYMP2-013 (AID 970).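 Further: series mostly up to about 92 µM; 0% = DMSO only and full inhibition = tetraoctylammonium bromide control; nearly all actives have a fitted effect of over 55% in size.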 A digest of the protocol: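 Human lymphoblastoid cells, 2500/well, were preincubated 5 hr at 37 C, then treated with compounds for 24 hr at 37 C in complete medium. Intracellular ATP was read by CellTiter-Glo luminescence; AC50 from Hill-equation fits of concentration-response data.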
Test [11] is described as follows: Cell Viability - LYMP2-019 (AID 973).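 Further: 0% = DMSO alone and full effect = 92 µM tetraoctylammonium bromide; nearly all actives have a fitted effect of over 55% in size.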 A digest of the protocol: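 Human lymphoblastoid cells were seeded at 2500 cells/well, preincubated 5 hr at 37 C, then exposed to compounds for 24 hr at 37 C in complete medium. Intracellular ATP was measured by CellTiter-Glo luminescence; AC50 from Hill fits.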
Test [12] is described as follows: Cell Viability - LYMP2-008 (AID 980). Further: on the % scale 0 is the no-effect control and ±100 the full control effect; nearly all actives have a fitted effect of over 60% in size. In short, it runs like this: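 Human lymphoblastoid cells (2500/well) were plated, held 5 hr at 37 C, then exposed to compounds for 24 hr at 37 C in complete medium. Intracellular ATP was read by CellTiter-Glo luminescence; AC50 from Hill-fitted concentration-response.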
Test [13] in a line: Cell Viability - LYMP2-012 (AID 982).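 Further: cellular ATP by luciferase luminescence where a drop means cytotoxicity; cells exposed to compound for one day before reading; 0% = DMSO only and full loss = 92 µM tetraoctylammonium bromide; nearly all actives have a fitted effect of over 55% in size.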
The nature of test [14]: Cell Viability - LYMP2-016 (AID 984). Further: on the % scale 0 is the no-effect control and ±100 the full control effect; nearly all actives have a fitted effect of over 55% in size. A digest of the protocol: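 Acute toxicity in a Coriell human lymphoblastoid line is scored as loss of intracellular ATP over 24 h of treatment in complete medium. CellTiter-Glo signal is fitted across concentrations with the Hill equation to give AC50.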
A short description of test [15]: Cell Viability - LYMP1-002 - Assay at 24 hr (AID 993). Further: on the % scale 0 is the no-effect control and ±100 the full control effect. In short, it runs like this:
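Human lymphoblastoid LYMP1-002 cells, 2500/well in complete medium, were treated with compounds for 24 h at 37 C; intracellular ATP was read by CellTiter-Glo luminescence. AC50 values came from Hill-equation fits of qHTS concentration-response data.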

Test [16] is described as follows: Cell Viability - LYMP1-002 - Assay at 40 hr (AID 994). Further: nearly all actives have a fitted effect of over 60% in size. Further: potency means the concentration at half of the fitted maximal effect. A digest of the protocol: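 Human lymphoblastoid cells, 2500/well in complete medium, were preincubated 5 hr at 37 C, then exposed to compounds for 40 hr at 37 C. Intracellular ATP was read by CellTiter-Glo luminescence after 30 min at room temperature; AC50 from Hill-equation fits.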
Test [17] is described as follows: qHTS Assay for Identification of Small Molecule Inducers of Hypoxia Response (AID 2120; active means well fitted curve in the direction sought with a large enough effect in the signal ratio, with a control signal flat, not every such curve was filed as active; the % refers to the signal ratio; further: 0% is about no effect). A digest of the protocol:
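HRE-beta-lactamase reporter in CellSensor HRE-bla ME-180 cells, 2500 cells/well in Opti-MEM with 0.5% dialyzed FBS; compounds tested as titration series, 17 h at 37 degrees C. CCF4 substrate 2.5 h at room temperature; AC50 from 460/530 nm ratio.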
For orientation: In qHTS, concentration-response curves come from the screen itself.

Test [18] concerns the target Peroxisome proliferator-activated receptor alpha (Homo sapiens) (UniProt Q07869). The test is described as follows: qHTS assay for small molecule agonists of the peroxisome proliferator-activated receptor alpha (PPARalpha) signaling pathway (AID 651778). Further: % of control where 0% means no effect. As to conditions: PathHunter PPARalpha complementation, chemiluminescence, 6 h; hits give high values. In short, it runs like this: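 Cells plated at 2,000/well and held overnight at 37 C, 5% CO2, then compound added by pin tool for 6 hr; after PathHunter detection reagent and 60 min at room temperature, chemiluminescence from enzyme complementation was read.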

Test [19] in a line: qHTS assay for cell viability of HEK293 cells (AID 743288). Further: on the % scale 0 is the no-effect control and ±100 the full control effect; nearly all actives have a fitted effect of over 50% in size. As to conditions: ATP luminescence (CellTiter-Glo), 18 h, hits give low values. In short, it runs like this:
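The Tox21 protocol used parental HEK293 cells treated for 18 h at 37 C with compounds delivered by pintool; ATP-coupled luminescence after 30 min at room temperature gave viability.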

The nature of test [20]: qHTS assay for cell viability of the p53RE-bla HCT-116 cell line (AID 743292). A digest of the protocol: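 ATP-based luminescence, 16 h compound exposure at 37 C, p53RE-bla HCT-116 cells at 4,000/well.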

Sequence of Peroxisome proliferator-activated receptor alpha (Homo sapiens) (Q07869 whole entry, looked up): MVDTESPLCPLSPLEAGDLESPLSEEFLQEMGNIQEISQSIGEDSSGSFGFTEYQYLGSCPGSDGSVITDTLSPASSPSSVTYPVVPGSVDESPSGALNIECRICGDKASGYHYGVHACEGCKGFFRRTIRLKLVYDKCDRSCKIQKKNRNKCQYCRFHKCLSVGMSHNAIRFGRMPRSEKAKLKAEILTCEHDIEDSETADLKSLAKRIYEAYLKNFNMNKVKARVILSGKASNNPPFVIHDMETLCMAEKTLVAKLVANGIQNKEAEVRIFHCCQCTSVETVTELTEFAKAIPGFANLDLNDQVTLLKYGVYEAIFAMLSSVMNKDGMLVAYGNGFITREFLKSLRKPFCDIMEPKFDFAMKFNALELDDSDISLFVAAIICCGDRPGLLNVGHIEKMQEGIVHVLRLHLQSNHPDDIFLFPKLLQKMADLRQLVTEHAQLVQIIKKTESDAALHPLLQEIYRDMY

With `C=CC=O`, the molecule was classed as inactive in [1], in test [2], in test [3], in test [4], in [5] and in [6]. In [8], the outcome was inactive. Also, the Potency entry in [7], in [9], in [10], in test [11], in test [12] and in [13] was “inactive” in each case. In addition, the Potency entry in test [14], in test [15], in [16], in test [17] and in [20] was “inactive” each time. In addition, the figures for the max response in test [18] and in test [19] were -5.14% and -14.3%, respectively.

For `CCCN(CCC)c1c([N+](=O)[O-])cc(C(F)(F)F)cc1[N+](=O)[O-]`, the outcome in [1], in test [2], in test [3], in [4], in test [5] and in test [6] was inactive. The outcome in [8] was inactive. For the same molecule, the Potency result in test [7], in test [9], in [10], in test [11], in [12] and in test [13] was “inactive” throughout. For the same molecule, the Potency entry in test [14], in test [15], in test [16], in [17] and in test [20] was “inactive” throughout. Besides, the max response was 2.49% and -0.599% in test [18]; 12.8% and -6.09% in [19].

For the molecule `C(CCOCC1CO1)COCC1CO1` (centres undefined), the result in test [1], in [2], in test [3], in test [4], in test [6] and in test [8] was inactive. Besides, the Potency entry in [7], in test [9], in [10], in test [11], in test [12] and in [13] was “inactive” throughout. Moreover, the Potency result in [14], in test [15], in [17] and in test [20] was “inactive” in each case. In addition, the Potency in [16] is 39.8 µM (active). The max response in [18] was -0.765%; in [19], -15.1%.

On to `CSSC`, for which the result in test [1], in [2], in test [3], in [4], in test [5] and in test [6] was inactive. Besides, the molecule was classed as inactive in test [8]. The Potency result in test [7], in test [9], in test [10], in test [11], in test [12] and in [13] was “inactive” each time. In addition, the Potency result in test [14], in test [15], in test [16], in test [17] and in test [20] was “inactive” throughout. The results for the max response in [18] and in test [19] were -6.95% and -1.5%, respectively.

`ClC(Cl)Br`: the molecule was called inactive in [1], in test [2], in test [3], in test [4], in test [5] and in test [6]. The outcome in [8] was inactive. Moreover, the Potency result in test [7], in test [9], in test [10], in test [11], in test [12] and in test [13] was “inactive” each time. In addition, the Potency result in [14], in [15], in test [16], in test [17] and in test [20] was “inactive” throughout. The max response in [18] is -1.39%; in test [19] it was 7.42%.

Regarding `O=C(O)C(Br)Br`, the call in test [1], in test [2], in [3], in [4], in test [5] and in [6] was inactive. The call in test [8] was inactive. Besides, the Potency result in test [7], in test [9], in test [10], in test [11], in test [12] and in test [13] was “inactive” throughout. Moreover, the Potency result in test [14], in [15], in test [16], in test [17] and in [20] was “inactive” each time. In addition, the max response in test [18] was 14.7%; in test [19], -1.04%.

Take `CCOP(=O)(OCC)OCC`: the outcome in [1], in test [2], in [3], in test [4], in [5] and in test [6] was inactive. Besides, in test [8], the outcome was inactive. The Potency result in test [7], in test [9], in test [10], in test [11], in test [12] and in test [13] was “inactive” in each case. Moreover, the Potency entry in [14], in [15], in test [16], in test [17] and in test [20] was “inactive” throughout. Also, the max response in test [18] is 0.636% and -0.566%; in [19] it was 5.7% and 3.95%.
